# From PubChem BioAssay
# Active and inactive are the calls of the source.
# Key:
# [1] = tested on: Plasmodium falciparum Sir2 (PF13_0152, Sir2A); test: Plasmodium falciparum Sir2A binding compounds – biochemical, small-molecule microarray, 635 nm fluorescence, primary screen (AID 1098); conditions: fluorescence 635 nm, higher = more signal;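 also: score merges spot fluorescence intensity with its signal-to-noise ratio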
# [2] = probe aDKK1 binding to arrayed compounds – biochemical, biotinylated probe, 635/667 nm fluorescence, primary screen (AID 1099); conditions: small-molecule microarray, higher = more signal;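 also: score merges 667nm spot fluorescence with signal to noise across triplicate slides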
# [3] = probe aCHRDL2 binding to arrayed compounds – biochemical, biotinylated probe, 635/667 nm fluorescence, primary screen (AID 1100); conditions: small-molecule microarray, higher = more signal
# [4] = change in splice reporter luminescence, either direction, cell-based, HEK293, spliceosome inhibition project, primary screen (AID 1101); conditions: HEK293 splicing luciferase reporter, 24 h, higher = more signal, called active from +8 up or from −8 down;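 also: HEK293 cells carrying a splicing-competent luciferase reporter gene; test concentration not given here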
# [5] = target: Fibroblast growth factor 10 (Homo sapiens) (UniProt O15520); test: compounds binding fibroblast growth factor 10 – biochemical, small-molecule microarray, 635 nm fluorescence, primary screen (AID 1102); conditions: FGF10 binding, fluorescence 635 nm, higher = more signal
# [6] = tested on: glycogen synthase kinase-3 (GSK3A per assay name; protocol says GSK3B); test: compounds binding glycogen synthase kinase-3 – biochemical, small-molecule microarray, 635 nm fluorescence, GSK3A, primary screen (AID 1103); conditions: fluorescence 635 nm, higher = more signal; also: the record names both GSK3A and GSK3B
# [7] = target: Epidermal growth factor receptor (Homo sapiens) (UniProt P00533); test: compounds binding epidermal growth factor receptor – biochemical, small-molecule microarray, 635 nm fluorescence, primary screen (AID 1104); conditions: EGFR binding, higher = more signal;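 also: score merges 667 nm emission intensity with spot signal to noise over triplicate slides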
# [8] = target: Follistatin-related protein 3 (Homo sapiens) (UniProt O95633); test: compounds binding follistatin-related protein 3 – biochemical, small-molecule microarray, 635 nm fluorescence, primary screen (AID 1105); conditions: FSTL3 binding, higher = more signal;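 also: score merges emission near 667 nm and signal to noise per printed spot across three slides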
# [9] = target: Dickkopf-related protein 1 (Homo sapiens) (UniProt O94907); test: small molecules binding DKK1 protein – biochemical, small-molecule microarray, 635 nm fluorescence scan, primary screen (AID 1106); conditions: higher = more signal;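 also: score merges emission near 667 nm with signal to noise over three replicate slides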
# [10] = tested on: Inhibin beta A chain (activin A); test: small molecules binding activin A – biochemical, small-molecule microarray, 635 nm fluorescence scan, primary screen (AID 1107); conditions: INHBA, higher = more signal;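 also: mouse activin A protein probed at 4.33 µg/mL on printed slides; score merges bound-protein fluorescence near 667 nm with spot signal-to-noise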
# [11] = tested on: Human papillomavirus type 1a protein E7 (residues 44-93); test: small molecules binding HPV E7 44-93 – biochemical, small-molecule microarray, residues 44-93, 635 nm fluorescence, primary screen (AID 1108); conditions: fluorescence 635 nm, higher = more signal;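 also: E7 fragment applied at 1 µg/mL in TBST for 1 h at 4 C; score combines spot fluorescence with its signal to noise ratio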
# [12] = hepatitis C replication reporter changes, two-sided – Huh7 cells, luciferase reporter, HCV replication inhibitor project, primary screen (AID 1109); conditions: Huh7 HCV replicon luciferase reporter, 48 h; higher = more signal;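 also: huh7 hepatoma cells harbouring a luciferase neomycin HCV replicon reporter; luciferase luminescence as measure of HCV replicon replication; test concentration not given here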
# [13] = target: Left-right determination factor 2 (Homo sapiens) (UniProt O00292); test: small molecules binding LEFTY2 protein – biochemical, small-molecule microarray, 635 nm fluorescence scan, primary screen (AID 1110); conditions: higher = more signal
# [14] = target: Calmodulin-1 (Homo sapiens) (UniProt P0DP23); test: small molecules binding calmodulin-1 with EGTA – biochemical, small-molecule microarray, Cy5-labelled CALM1, profiling panel (AID 1111); conditions: Cy5-CALM1 binding fluorescence, higher = more signal;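 also: labelled calmodulin applied in Tris saline Tween buffer holding calcium plus EGTA and DTT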
# [15] = target: Calmodulin-1 (Homo sapiens) (UniProt P0DP23); test: small molecules binding Ca-loaded calmodulin-1 – biochemical, small-molecule microarray, Cy5-labelled CALM1, plus calcium, artefact control for SMM control-protein annotation, profiling panel (AID 1112); conditions: Cy5-CALM1 binding fluorescence, higher = more signal;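 also: score merges spot fluorescence with signal to noise from triplicate slides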
# [16] = probe aWnt5a binding to arrayed compounds – biochemical, biotinylated probe, 635/667 nm fluorescence, primary screen (AID 1113); conditions: small-molecule microarray, higher = more signal;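 also: score merges 667 nm fluorescence intensity with signal-to-noise per printed feature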
# [17] = probe aShh binding to arrayed compounds – biochemical, biotinylated probe, 635/667 nm fluorescence, primary screen (AID 1114); conditions: small-molecule microarray, higher = more signal;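 also: probe is biotin-labelled aShh protein from a stem cell growth factor screen; measures binding of labelled protein to compounds printed on the slide; score merges feature fluorescence at 667 nm with signal-to-noise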
# [18] = probe aNog binding to arrayed compounds – biochemical, biotinylated probe, 635/667 nm fluorescence, primary screen (AID 1115); conditions: small-molecule microarray, higher = more signal;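 also: probe is biotinylated aNog protein used at 0.15 µg/mL for 1 h at 4 C; z-score combines 667 nm fluorescence of each spot with its signal to noise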
# [19] = target: Torsin-1A-interacting protein 1 (Homo sapiens) (UniProt Q5JTV8); test: compound microarray binding of lysate hLAP1 – cell lysate, small-molecule microarray, COS7 lysate, 635/667 nm fluorescence, primary screen (AID 1116); conditions: 635 nm fluorescence, higher = more signal
# [20] = target: Alpha-bungarotoxin (Bungarus multicinctus) (UniProt P60615); test: compounds binding labelled alpha-BTX control protein – biochemical, small-molecule microarray, Alexa647 label, 635/667 nm fluorescence, artefact control for SMM control protein annotation, profiling panel (AID 1117); conditions: alpha-BTX-A647 binding fluorescence, higher = more signal
# Chain of Alpha-bungarotoxin (Bungarus multicinctus) (P60615 whole entry, looked up): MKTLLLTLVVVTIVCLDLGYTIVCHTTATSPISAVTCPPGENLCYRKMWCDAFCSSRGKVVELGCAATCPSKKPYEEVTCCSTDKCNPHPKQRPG
# Chain of Dickkopf-related protein 1 (Homo sapiens) (O94907 whole entry, looked up): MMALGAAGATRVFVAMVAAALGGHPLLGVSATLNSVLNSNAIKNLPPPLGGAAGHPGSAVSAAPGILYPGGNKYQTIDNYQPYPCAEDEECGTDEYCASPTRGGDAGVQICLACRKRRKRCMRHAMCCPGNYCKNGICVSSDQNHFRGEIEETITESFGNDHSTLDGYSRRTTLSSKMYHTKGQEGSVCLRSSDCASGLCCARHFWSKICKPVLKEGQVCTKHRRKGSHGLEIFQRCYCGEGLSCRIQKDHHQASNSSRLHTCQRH
# Chain of Torsin-1A-interacting protein 1 (Homo sapiens) (Q5JTV8 whole entry, looked up): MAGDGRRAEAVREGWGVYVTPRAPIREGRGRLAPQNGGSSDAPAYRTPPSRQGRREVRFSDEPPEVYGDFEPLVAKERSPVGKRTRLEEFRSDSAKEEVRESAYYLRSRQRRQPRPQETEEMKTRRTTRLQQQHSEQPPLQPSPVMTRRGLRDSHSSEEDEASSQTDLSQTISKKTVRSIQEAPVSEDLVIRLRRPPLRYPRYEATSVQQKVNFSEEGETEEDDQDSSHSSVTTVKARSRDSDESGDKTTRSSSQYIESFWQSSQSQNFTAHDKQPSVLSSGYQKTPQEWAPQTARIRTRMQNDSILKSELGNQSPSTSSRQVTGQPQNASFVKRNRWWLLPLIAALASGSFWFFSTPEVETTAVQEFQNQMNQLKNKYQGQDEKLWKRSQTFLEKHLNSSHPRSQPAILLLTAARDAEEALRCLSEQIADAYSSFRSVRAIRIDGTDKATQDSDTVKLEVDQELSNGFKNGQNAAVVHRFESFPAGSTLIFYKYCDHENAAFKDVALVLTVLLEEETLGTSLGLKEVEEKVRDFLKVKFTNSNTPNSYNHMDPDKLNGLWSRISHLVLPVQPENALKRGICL
# Chain of Fibroblast growth factor 10 (Homo sapiens) (O15520 whole entry, looked up): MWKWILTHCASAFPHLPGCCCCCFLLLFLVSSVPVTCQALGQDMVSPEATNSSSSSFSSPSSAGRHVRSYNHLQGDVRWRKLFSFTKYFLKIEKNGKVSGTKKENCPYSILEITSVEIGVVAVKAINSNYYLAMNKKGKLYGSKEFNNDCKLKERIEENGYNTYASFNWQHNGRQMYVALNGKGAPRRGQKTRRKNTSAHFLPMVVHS
# Chain of Epidermal growth factor receptor (Homo sapiens) (P00533 whole entry, looked up): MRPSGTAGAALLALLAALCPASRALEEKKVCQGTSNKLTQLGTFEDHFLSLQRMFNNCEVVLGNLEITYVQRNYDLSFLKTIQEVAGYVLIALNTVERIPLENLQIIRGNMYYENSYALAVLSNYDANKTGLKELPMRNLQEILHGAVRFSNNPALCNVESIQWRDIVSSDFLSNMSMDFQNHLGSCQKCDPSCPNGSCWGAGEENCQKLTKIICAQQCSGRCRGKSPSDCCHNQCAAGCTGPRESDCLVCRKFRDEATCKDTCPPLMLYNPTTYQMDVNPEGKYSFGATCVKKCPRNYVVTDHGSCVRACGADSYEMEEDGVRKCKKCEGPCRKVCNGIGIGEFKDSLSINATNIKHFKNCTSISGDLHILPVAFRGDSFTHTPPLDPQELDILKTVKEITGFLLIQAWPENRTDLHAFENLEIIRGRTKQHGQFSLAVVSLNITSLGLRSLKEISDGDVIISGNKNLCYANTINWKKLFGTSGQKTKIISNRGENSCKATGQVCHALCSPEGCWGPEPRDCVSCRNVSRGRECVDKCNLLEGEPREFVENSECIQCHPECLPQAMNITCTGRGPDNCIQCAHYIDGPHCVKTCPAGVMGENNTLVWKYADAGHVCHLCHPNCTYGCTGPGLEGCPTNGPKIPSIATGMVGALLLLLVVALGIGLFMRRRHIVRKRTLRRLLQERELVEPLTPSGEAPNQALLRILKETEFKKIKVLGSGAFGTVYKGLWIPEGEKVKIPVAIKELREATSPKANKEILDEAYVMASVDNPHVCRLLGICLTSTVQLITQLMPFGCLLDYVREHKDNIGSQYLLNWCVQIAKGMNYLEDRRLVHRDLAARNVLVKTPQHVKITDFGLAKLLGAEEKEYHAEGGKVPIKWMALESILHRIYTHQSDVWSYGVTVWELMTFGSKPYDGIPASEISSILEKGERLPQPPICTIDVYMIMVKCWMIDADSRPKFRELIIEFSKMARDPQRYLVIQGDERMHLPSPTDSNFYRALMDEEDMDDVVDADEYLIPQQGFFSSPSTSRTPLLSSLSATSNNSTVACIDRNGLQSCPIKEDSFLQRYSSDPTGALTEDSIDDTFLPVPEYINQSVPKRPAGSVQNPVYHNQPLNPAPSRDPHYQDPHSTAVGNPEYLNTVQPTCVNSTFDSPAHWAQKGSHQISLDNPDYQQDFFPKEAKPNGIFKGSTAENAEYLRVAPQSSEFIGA
# Chain of Left-right determination factor 2 (Homo sapiens) (O00292 whole entry, looked up): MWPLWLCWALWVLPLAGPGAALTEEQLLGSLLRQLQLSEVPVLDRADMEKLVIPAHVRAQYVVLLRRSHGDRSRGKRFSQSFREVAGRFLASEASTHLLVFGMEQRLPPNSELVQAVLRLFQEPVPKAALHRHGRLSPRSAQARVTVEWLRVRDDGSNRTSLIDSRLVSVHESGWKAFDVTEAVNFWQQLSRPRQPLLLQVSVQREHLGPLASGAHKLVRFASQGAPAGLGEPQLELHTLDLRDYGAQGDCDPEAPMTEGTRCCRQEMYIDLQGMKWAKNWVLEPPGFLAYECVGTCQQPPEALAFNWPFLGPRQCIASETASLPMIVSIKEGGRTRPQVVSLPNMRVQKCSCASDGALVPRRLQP
# Chain of Follistatin-related protein 3 (Homo sapiens) (O95633 whole entry, looked up): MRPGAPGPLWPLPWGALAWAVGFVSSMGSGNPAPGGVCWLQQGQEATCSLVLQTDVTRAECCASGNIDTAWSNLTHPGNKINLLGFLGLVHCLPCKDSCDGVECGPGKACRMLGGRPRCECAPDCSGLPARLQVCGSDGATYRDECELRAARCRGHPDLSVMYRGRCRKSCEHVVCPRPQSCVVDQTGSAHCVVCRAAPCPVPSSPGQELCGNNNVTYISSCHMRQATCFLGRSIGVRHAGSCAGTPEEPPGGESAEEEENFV
SMILES,composite z-score [1],composite z-score [2],composite z-score [3],z-score [4],composite z-score [5],composite z-score [6],composite z-score [7],composite z-score [8],composite z-score [9],composite z-score [10],composite z-score [11],z-score [12],composite z-score [13],composite z-score [14],composite z-score [15],composite z-score [16],composite z-score [17],composite z-score [18],composite z-score [19],composite z-score [20]
C[C@@H](c1ccccc1)N1C(=O)[C@H]2[C@H]3[C@H](O)[C@H](O)CC(=NOC[C@@H](O)COCc4ccco4)[C@@H]3CC[C@H]2C1=O,0.693,-0.349,-0.402,-0.115 (inactive),-0.953,-0.468,-0.0809,-1.31,-1.03,-0.365,-0.856,0.816,-0.433,-0.495,-0.307,-0.124,-0.0863,-0.413,-0.375,0.556
COc1ccc(O[C@H]2C=C[C@@H](c3ccccc3)O[C@@H]2COC(=O)N2CCCCC2)cc1,-0.0945,-0.173,-0.225,0.757 (inactive),-0.398,-0.732,0.0392,-0.0999,0.0004,1.42,-0.57,-1.34,-0.0284,-0.781,-1.33,-0.0512,-0.0146,-0.267,0.323,-0.195
CC(C)CN1CCc2nc(-c3ccccc3)c3c(c2CC1)CO[C@@H](C)C3,-0.232,0.256,-0.469,0.00565 (inactive),0.515,0.123,0.471,0.202,0.718,0.157,-0.749,-0.747,0.774,-0.268,-0.177,0.027,0.191,-0.138,0.12,0.405
C[C@@H]1CCC2C(=O)N(Cc3ccccc3)C[C@@H](O)CN2[C@H]1c1ccc(Br)cc1 (stereo not given in full),0.892,-0.276,-0.441,-1.89 (inactive),0.91,0.104,-0.0897,0.078,0.228,0.203,0.671,0.344,0.149,0.102,-0.28,-0.169,-0.138,-0.0675,0.199,0.0711
CC(C)CON=C1C[C@@H](O)[C@@H](O)[C@@H]2[C@@H]3C(=O)N([C@@H](C)c4ccccc4)C(=O)[C@@H]3CC[C@H]12,0.43,-0.325,-0.565,0.115 (inactive),1.07,0.778,0.39,1.24,0.76,-0.204,1.36,0.775,0.756,0.336,-0.351,-0.124,-0.0011,-0.0308,0.619,0.922
COc1ccc(-c2nc3c(c4c2C[C@H](C)OC4)CN(CCC(C)C)CC3)cc1,0.785,-0.0348,-0.514,0.386 (inactive),1.02,1.08,0.472,1,0.388,-0.296,1.35,-0.257,0.6,0.518,0.038,-0.0239,0.123,-0.131,0.269,0.615
C=CC[C@@H]1C=C[C@H](ON=C(C)CCN2CCc3nc(CC)c(CC)cc3C2)[C@@H](CO)O1,1.17,0.0057,0.386,0.00248 (inactive),-0.0543,0.491,0.609,1.14,0.907,1.8,0.714,-1.57,0.83,-0.42,-1.34,0.0634,0.0952,0.222,0.779,0.243
